# Source: PubChem (several laboratories)
# This is a sample that favours compounds with a hit; in the whole collection about 1.6% have one here.
# Hsp70 activator – Hsp70 transcriptional activators, primary screen, cell-based, HeLa, Hsp70 promoter luciferase, luminescence, 10 µM | HeLa Hsp70 promoter luciferase reporter; scaled: vehicle 0, proteasome-inhibitor control 100% | 200,000 compounds, 0.04% hits | activation, % at 10 µM;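 active means activation above the mean across all tested compounds plus 3 SD, cutoff set per campaign, cut at about 5.5% in these data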;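 further: 100% = MG132 at 30 µM as the positive control and 0% = DMSO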
# Redox H2O2 prof – compounds producing H2O2 with reducing agent – biochemical, NIH compound library profiling, artefact control for MLSCN library redox annotation, primary screen. activation, % at 10 µM. 200,000 compounds, 0.03% hits. DTT-dependent redox cycling H2O2, phenol red/HRP absorbance; 100% = 100 µM peroxide control, 0% = buffer;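 active means activation of at least 50% relative to the plate's high and low controls in the primary single-dose screen; inactive means activation below 50%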;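 further: compound incubated with DTT at 0.8 mM final as the reducing agent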
# HSV augment – enhancers of HSV replication in host cells, fold increase, host cell viability. maximum fold increase. HSV replication augmentation in cells. AID 1956, 2009. 220,000 compounds, 0.005% hits; in the data active means maximum fold increase above about 1.5; inconclusive means no clear call, values can overlap the other calls; tested in PC3 cells
# Wee1 degr inh – Wee1 degradation inhibitors, primary screen, cell-based, HeLa, Wee1K328M-luciferase, luminescence | Wee1-like protein kinase (Homo sapiens), P30291 | HeLa Luc-Wee1K328M stability; 100% = proteasome inhibitor MG132 effect | reporter increase, % at 5 µM | 220,000 compounds, 1.2% hits | AID 1321, 2008;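 active means activation above the mean of all tested compounds plus 3 SD, set per screening run, cut at about 8.8% in these data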;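 further: cells exposed to compound for 20 h before luminescence read; 0% = DMSO alone and 100% = MG132 at 30 µM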
# Target sequence (P30291 whole entry K328M): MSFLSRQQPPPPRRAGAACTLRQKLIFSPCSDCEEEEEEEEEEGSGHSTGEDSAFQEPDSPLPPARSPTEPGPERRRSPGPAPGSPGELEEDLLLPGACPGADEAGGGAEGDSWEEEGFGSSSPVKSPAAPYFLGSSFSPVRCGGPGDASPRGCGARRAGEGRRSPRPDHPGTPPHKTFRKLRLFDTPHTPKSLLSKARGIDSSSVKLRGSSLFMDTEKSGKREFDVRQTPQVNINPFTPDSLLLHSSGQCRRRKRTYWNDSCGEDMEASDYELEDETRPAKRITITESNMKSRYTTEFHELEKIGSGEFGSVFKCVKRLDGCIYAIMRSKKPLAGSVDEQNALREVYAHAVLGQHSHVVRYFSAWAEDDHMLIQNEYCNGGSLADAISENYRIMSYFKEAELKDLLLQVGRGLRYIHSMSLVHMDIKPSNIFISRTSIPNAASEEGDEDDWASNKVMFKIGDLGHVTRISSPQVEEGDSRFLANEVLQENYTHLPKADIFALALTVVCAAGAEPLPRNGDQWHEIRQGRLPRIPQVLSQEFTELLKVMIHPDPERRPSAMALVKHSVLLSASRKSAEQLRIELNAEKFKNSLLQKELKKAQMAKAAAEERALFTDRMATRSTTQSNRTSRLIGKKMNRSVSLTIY
# p97 inhibitor – inhibitors of human p97 ATPase, primary screen, biochemical; Transitional endoplasmic reticulum ATPase (Homo sapiens), P55072; recombinant p97 ATPase, Kinase-Glo ATP luminescence, 3 h; inhibition, % at 8 µM; 220,000 compounds, 0.42% hits; AID 1481, 2009; in the data active means inhibition above about 15%;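 further: 0% = DMSO vehicle and 100% = wells lacking enzyme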
# * marks the source's active call; other numbers are inactive results; i = inactive; ? = inconclusive; / = not tested or not shown.
SMILES,Hsp70 activator,Redox H2O2 prof,HSV augment,Wee1 degr inh,p97 inhibitor
CC(C)CNC(=S)NC(=O)c1ccc(F)cc1,0,0,i,9.1*,-1
Cc1ccnc(N(C(=O)c2cccs2)C(=O)c2cccs2)c1,1,4,i,12*,-10
C=CCNC(=O)c1c(Cl)cnn1-c1ccc(C)cc1,0,-1,i,9.2*,-1
Cn1c(=N)n(CC(=O)c2ccc(Br)s2)c2ccccc21,0,-1,/,6,0
O=C(/C=C/c1ccc(Cl)c([N+](=O)[O-])c1)Nc1cccnc1,0,3,i,1,2
O=C(/C=C/c1ccc([N+](=O)[O-])cc1)Nc1cccnc1,0,-5,i,10*,-6
O=C(Nc1ccc(Cl)c(C(F)(F)F)c1)NC1CC2CCCC(C1)N2C1CC1 (configuration not stated),0,1,i,0,-4
CN(C)S(=O)(=O)N1CCC(CO)(Cc2cccc(C(F)(F)F)c2)CC1,0,-1,i,0,3
Cc1ccccc1OCC(=O)OCC(=O)Nc1ccc(N2CCOCC2)cc1,0,-2,i,0,0
Cn1c(CN2CCOCC2)nc2cc(NC(=O)COc3ccccc3)ccc21,0,-1,i,-1,-1
CCCCCOC(=O)CSc1nnc(-c2cc(OC)c(OC)c(OC)c2)o1,0,0,i,9.0*,-9
CCOC(=O)NN1C(=O)c2ccccc2NC1c1cccnc1 (configuration not stated),0,-1,i,4,-1
O=S(=O)(c1ccccc1)N1CCN(c2nnnn2-c2ccccc2)CC1,0,0,i,-1,1
CCOc1ccc(NC(=O)c2ccc3nccnc3c2)cc1,0,0,/,0,-2
Cc1cc(-c2csc(NC(=O)c3ccc(=O)[nH]c3)n2)c(C)n1Cc1ccco1,/,/,i,-3,51*
COc1cc2c3c(c1OC)C1(C=CC(=NO)C=C1)CC3N(C(C)=O)CC2 (configuration not stated),0,-4,i,10*,2
N=c1n(CC(=O)c2ccc(Br)s2)c2ccccc2n1Cc1ccccc1,/,/,i,10*,10
COC(=O)c1cccc(NS(C)(=O)=O)c1C,0,2,i,5,1
O=C1/C(=C/c2ccccn2)SC(=S)N1Cc1ccccc1,/,/,i,11*,9
C(=C\c1ccccc1)/CSc1ccccn1,0,0,i,9.2*,0
COC(/C=C/Nc1ccc(Cl)cc1)=C(C#N)C#N,0,-1,i,1,-4
CCNc1nc(-c2cc(C)n(Cc3ccco3)c2C)cs1,0,0,i,2,8
C(=N\NC1=Nc2cccc3cccc1c23)/c1ccccc1,0,1,i,8.9*,6
Cn1c(=O)c2c(nc(N3CCN(c4ccccn4)CC3)n2Cc2ccc(Cl)cc2Cl)n(C)c1=O,0,4,/,1,4
O=C(CN1C(=O)/C(=C\c2cccc(Cl)c2)Oc2ccccc21)N1CCN(c2ccccn2)CC1,0,0,i,4,6
SMILES,Hsp70 activator,Redox H2O2 prof,HSV augment,Wee1 degr inh,p97 inhibitor
CCOC(=O)CSc1nnc(Cc2cc(=O)[nH]c(=O)[nH]2)n1-c1cccc(OC)c1,0,0,i,0,-1
COc1ccc(/C=C/C(=O)Nc2cccc(S(=O)(=O)N3CCCC3)c2)cc1OC,0,-2,i,2,1
C=CC1CN(C(=O)OCC(Cl)(Cl)Cl)C2CC3c4ccc(OC)cc4NC3C3CC1C2CO3 (configuration not stated),/,/,i,/,/
CSc1ccc(CN2CCN(CCC(C)C)C(CCO)C2)cc1 (configuration not stated),0,1,i,10*,2
CC12COC3(C(=O)Nc4ccc5ccccc5c4)CC1CCC32C (configuration not stated),0,0,i,9.3*,4
Cc1ccc(Cl)cc1N1CCN(C(c2ccc(C#N)cc2)c2nnnn2C2CCCC2)CC1 (configuration not stated),0,0,i,-1,2
Oc1c(N=NC(=S)Nc2ccccc2F)c2ccccc2n1Cc1ccccc1F,0,-2,i,-1,2
CC(C)c1ccccc1NS(=O)(=O)N(C)C,0,0,i,1,-1
Cc1ccc(S(=O)(=O)N2CCCCC2)cc1NC(=O)COC(=O)Cc1c(F)cccc1Cl,0,0,i,-3,-1
COc1ccccc1N1CCc2c(C)nc3c(OC)cccc3c21,0,-3,i,2,-3
S=C(Nc1ccccc1)N1CCN(c2ccc(N3CCOCC3)nn2)CC1,0,0,i,-1,7
CC(C)c1ccccc1NS(C)(=O)=O,0,0,i,16*,4
O=C(Nc1ccc(Cl)cc1)c1ccc(OC2CSC2)cc1,0,0,i,21*,-1
O=C(CSc1ccccn1)N/N=C/C=C/c1ccccc1,0,0,i,0,5
Cn1c(CCN2CCOCC2)nc2cc(NC(=O)COc3ccccc3)ccc21,0,0,i,9.1*,6
COc1ccc(-c2nnc(SCC(=O)NCC3CCCO3)n2C)cc1 (configuration not stated),0,1,i,2,3
CNC(=O)c1c(Cl)cnn1-c1ccc(C)cc1,0,-1,i,6,6
Cc1ccc(C(=O)OCC(=O)c2c[nH]c3ccccc23)cc1,0,0,i,2,-5
CN(C)/N=C/C=C1\CCC/C(=C\c2ccc(F)c(F)c2)C1=O,5,0,i,10*,4
COC(=O)C(C(=O)N1CCN(C)CC1)C1CCCCCC1 (configuration not stated),0,2,i,-2,5
CCOC(=O)N1CCN(C(=O)c2cccn3c(=O)c4sccc4nc23)CC1,0,0,i,10*,9
C#CCNC(=O)C1=C[C@@H](C2CCCCC2)C[C@@H](OCc2ccc(CO)cc2)O1,0,-1,i,-1,-4
Cc1ccc(NC(=O)c2csc(-c3ccccc3)c2C)cc1,0,-2,i,2,0
C[C@@H]1C(=O)O[C@@H]2[C@H](O)C34[C@H]5C[C@@H](C(C)(C)C)C36[C@H](OC(=O)[C@@H]6O)OC4(C(=O)O5)[C@@]12O (some centres not stated),0,0,i,-4,6
CCCCCNC(=O)c1ccc2c(=O)n(CCOC)c(=O)[nH]c2c1,0,0,i,10.0*,0
O=C(OCC(=O)c1c[nH]c2ccccc12)C1=COCCO1,0,1,i,11*,2
O=C(NCCc1ccc(Cl)cc1)Nc1cccc(Cl)c1,0,2,i,8.9*,-7
